In PubChem BioAssay AID493056 (National Center for Advancing Translational Sciences (NCATS), 2011):
Out of some 360,000 compounds screened, about 2,400 (0.67%) were called active. Cut-off read from the data, not from the text of the source: active = enhancement above about 30%; inactive = the rest. Shown is part of a subset that was picked to be rich in actives.

Each compound was assayed against Thyrotropin-releasing hormone receptor (Homo sapiens) (UniProt P34981) (assay: qHTS for Small Molecule Agonists and Allosteric Enhancers of Human TRH Receptor: Primary Screen for Enhancers). Conditions: TRHR cells, fluo-8 calcium fluorescence, EC20 TRH enhancement; at 2 µM; stronger effect = higher value.
Summary of the method: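 Enhancer read-out: after compound pinning and an initial kinetic agonist-mode read, an EC20 of TRH (10 nM final) was injected and fluo-8 calcium signal (Ex 480/Em 530) followed at 1 s/cycle for 100 cycles in TRHR-expressing cells.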
Note: 0% is about no effect.

Chain of Thyrotropin-releasing hormone receptor (Homo sapiens) (P34981 whole entry, looked up): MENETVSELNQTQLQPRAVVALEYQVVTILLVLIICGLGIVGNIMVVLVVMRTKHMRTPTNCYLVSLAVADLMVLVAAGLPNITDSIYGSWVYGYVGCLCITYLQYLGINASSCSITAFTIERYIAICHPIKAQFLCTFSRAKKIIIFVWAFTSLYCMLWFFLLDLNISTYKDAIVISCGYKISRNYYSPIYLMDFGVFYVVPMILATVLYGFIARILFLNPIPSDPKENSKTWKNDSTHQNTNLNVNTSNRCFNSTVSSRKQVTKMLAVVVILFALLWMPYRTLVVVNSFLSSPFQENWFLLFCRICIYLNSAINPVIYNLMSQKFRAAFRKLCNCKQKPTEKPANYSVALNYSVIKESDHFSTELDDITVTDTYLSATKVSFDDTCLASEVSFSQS

enhancement, active:
O=C(CC1SC(N2CCCC2)=NC1=O)Nc1ccc(C(=O)NCCc2ccc(F)cc2)cc1 (centres undefined) 33.4%
Cc1ccc(N2CCN(S(=O)(=O)c3ccc(F)cc3)CC2)c(C)c1 32%
Cc1ccc(S(=O)(=O)N2CCN(C)CC2)cc1 33.6%
CCc1ccc(/C=C2\SC(N3CCOCC3)=NC2=O)cc1 38.7%
CCOc1ncccc1C(=O)OCC(=O)N1c2ccccc2CC1C (centres undefined) 156%

enhancement, inactive:
O=C(CSc1nnc(CNC(=O)c2ccccc2)n1-c1ccc(F)cc1)Nc1ccccc1F 1.22%
CCCNC(=O)CCc1c(C)nc2c(c(C)nn2-c2ccc(C)cc2)c1C 7.28%
N/C(=N\OC(=O)c1ccc2c(c1)OCO2)c1ccc(Br)cc1 -2.97%
COc1ccc(C2Sc3ccccc3NC3=C2C(=O)c2ccccc23)c(OC)c1OC (centres undefined) -4.93%
Cc1ccc(C(=O)Cn2cccn2)cc1 -2.28%
CSc1ncc(C(=O)NCc2ccccc2Cl)c(C(F)(F)F)n1 -4.14%
Cc1cc(NS(=O)(=O)c2ccc3oc(=O)c4ncn(C)c4c3c2)ccc1Br -12.1%
CC1=NCCN1S(=O)(=O)c1cccc([N+](=O)[O-])c1 18.4%
Cc1nc2cccnc2nc1C 1.62%
CCOC(=O)c1ccccc1NC(=O)CCc1c(C)nc2c(c1C)c(=O)n(C)c(=O)n2C -7.61%
O=C(Nc1ccc(F)cc1)c1cccnc1N1CCOCC1 -2.71%
COc1ccc(Cl)cc1NC(=O)C(C)Sc1nc2c(c(=O)[nH]1)CCCC2 (centres undefined) 0.18%
CCCCN(CC)CCCNC(=O)c1nn(C)c2c1CSc1ccccc1-2 -0.263%
Cc1ccc(Oc2c(C(F)(F)F)oc3c(CN4CCCCC4)c(O)ccc3c2=O)cc1 0.578%
O=[S+]([O-])(c1ccc(OC(F)(F)F)cc1)N1CCN([S+](=O)([O-])c2ccc3c(c2)OCCO3)CC1 -5.08%
CC(C)Cn1c(C2CC(=O)N(c3ccccc3Cl)C2)nc2ccccc21 (centres undefined) -0.635%
CCOC(=O)c1sc(NC(=O)CSc2nc(O)c(Cc3ccccc3)c(=O)[nH]2)nc1C 0.15%
Cc1cccc(OCC(=O)N(Cc2ccc(C(C)C)cc2)Cc2ccco2)c1C 3.9%
COC(=O)c1sc2ncccc2c1-n1c(C)ccc1C 4.46%
